# Results filed as inconclusive are left out. A call without a number means that no potency is given here. The source made the active and inactive calls. Unless noted, the call rests on the fitted dose curve; in most records, active means well fitted curve in the direction sought with a large enough effect; inconclusive means small, poorly fitted or top-dose-only effect, or another doubt; inactive means no such curve, though single readings can be large; an effect the other way counts as inactive or inconclusive.
# Key:
# [1] = molecular target: M-phase phosphoprotein 8 (Homo sapiens) (UniProt Q99549); experiment: qHTS Validation Assay for Inhibitors for MPP8 Chromodomain Interactions with Methylated Histone Tails (AID 488949);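 further: AlphaScreen signal from MPP8 chromodomain bound to biotinylated H3K9me3 peptide; top concentration of the series differs between compounds; nearly all actives have a fitted effect of over 55% in size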
# Procedure, shortened: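 Disruption of the preformed MPP8–trimethyl-H3K9 peptide complex (both 50 nM, 30 min, RT) is measured after 30 min compound exposure, using AlphaScreen proximity beads; aurintricarboxylic acid titration serves as plate control.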
# [2] = molecular target: Chromobox protein homolog 1 (Homo sapiens) (UniProt P83916); experiment: qHTS Validation Assay for Inhibitors of HP1-beta Chromodomain Interactions with Methylated Histone Tails (AID 488953);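 further: loss of AlphaScreen luminescence from HP1-beta binding biotinylated H3K9me3 peptide; series mostly up to about 110 µM; nearly all actives have a fitted effect of over 50% in size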
# Procedure, shortened: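 Measured as loss of AlphaScreen luminescence from streptavidin donor and nickel acceptor beads (10 ug/mL final) bridging HP1-beta and biotin-H3(1-18)K9me3, each 50 nM. Compounds met the preassembled complex for 30 min at RT.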
# [3] = molecular target: Methanococcus maripaludis chaperonin (MmCpn) (UniProt Q6LX38); experiment: High-Throughput Screening for Modulators of Cytosolic Chaperonin Activity: MmCpn Primary Screen (AID 488978);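 further: 50 nM MmCpn enzyme hydrolysing 30 µM ATP at 37 °C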
# Procedure, shortened: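 Measures ATPase turnover of the M. maripaludis chaperonin (50 nM final) against 30 uM ATP over 10 min at 37C, with compound added 5 min beforehand at room temperature. ADP is quantified by HTRF immunodetection.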
# [4] = molecular target: Thyrotropin receptor (Homo sapiens) (UniProt P16473); experiment: qHTS Assay for Antagonists of the Thyroid Stimulating Hormone Receptor (AID 488980); further: series mostly up to about 58 µM
# Procedure, shortened: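 Cells expressing human TSHR (HEK293) are dispensed in HBSS/HEPES containing 70 uM RO 20-1724, compound is added, then TSH at EC80 (4 nM final). Antibody in lysis buffer follows, 30 minutes at room temperature before HTRF detection.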
# [5] = molecular target: D(1A) dopamine receptor (Homo sapiens) (UniProt P21728); experiment: HTS Assay for Allosteric Agonists of the Human D1 Dopamine Receptor: Primary Screen for Agonists (AID 488981); further: potency means the concentration at half of the fitted maximal effect
# Procedure, shortened: (§1)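 Calcium flux in an inducible, force-coupled HEK293 Trex D1 line (overnight at 30 C): agonist mode is the 180 s kinetic read after compound; potentiator mode is the following 180 s read after dopamine at EC20.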
# [6] = molecular target: D(1A) dopamine receptor (Homo sapiens) (UniProt P21728); experiment: HTS Assay for Allosteric Agonists of the Human D1 Dopamine Receptor: Primary Screen for Potentiators (AID 488982)
# Procedure, shortened: as §1
# [7] = molecular target: D(1A) dopamine receptor (Homo sapiens) (UniProt P21728); experiment: HTS Assay for Allosteric Agonists of the Human D1 Dopamine Receptor: Primary Screen for Antagonists (AID 488983);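 further: calcium flux response to an EC80 dopamine challenge measured with no-wash dye; nearly all actives have a fitted effect of over 65% in size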; further: potency means the concentration at half of the fitted maximal effect
# Procedure, shortened: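 Screening of inducible HEK293 T-REx D1 cells: compound first, EC80 dopamine 180 s later, each phase read kinetically for calcium over 180 s.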
# [8] = molecular target: ATP-dependent 6-phosphofructokinase (Trypanosoma brucei brucei) (UniProt O15648); experiment: qHTS Assay to Find Inhibitors of T. brucei phosphofructokinase: hit validation (AID 492961);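 further: luminescence reports ADP formed as PFK phosphorylates fructose-6-phosphate with ATP; series mostly up to about 51 µM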
# Procedure, shortened: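 ADP-Glo luminescence read-out of ADP formed by 1.25 nM PFK from 0.1 mM ATP and 0.5 mM F6P (TEA pH 8.0, 45 min, RT). Compounds titrated; activity normalized to no-enzyme and full-enzyme controls.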
# [9] = Validation screen for small molecules that induce genotoxicity in human embryonic kidney (HEK293T) cells expressing luciferase-tagged ELG1 (AID 493106)
# Procedure, shortened: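 Reporter-gene quantitative HTS in HEK293T cells carrying luciferase-tagged ELG1, whose level climbs under genotoxic stress. Compound exposure lasts 16 hr at 37 °C before luciferase detection.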
# [10] = Nrf2 qHTS screen for inhibitors: Validation (AID 493153; active means well fitted inhibition curve with a large enough effect in the main read-out, with a control signal flat, not every such curve was filed as active); conditions: viability change: measured here: cytotoxicity max response
# Procedure, shortened: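 Dose-response validation uses reporter A549 cells with firefly luciferase under an antioxidant response element. Compounds stay on cells 18-24 h at 37°C, and luminescence indicates Nrf2-driven transcription.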
# [11] = qHTS for Inhibitors of Cell Surface uPA Generation: Validation Assay (AID 493164);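 further: RAW 264.7 macrophage cells exposed to compound for 18 h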
# Procedure, shortened: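 RAW 264.7, 4000 cells/well, o/n plating; cpd 7-pt 1:5 dilution 2.45 nM–38.3 uM final; 18 h, 37 C/5% CO2; ATP-Lite, 5 s luminescence exposure.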
# [12] = molecular target: Galactokinase (Homo sapiens) (UniProt P51570); experiment: qHTS Validation Assay for Inhibitors of Human Galactokinase (GALK) (AID 493189)
# Procedure, shortened: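 Compounds were pin-transferred into ATP buffer, then GALK-galactose mix was added (final 5 nM enzyme, 100 uM galactose, 35 uM ATP). After 1 h at room temperature, remaining ATP was measured luminescently.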
# [13] = Validation screen for small molecules that induce DNA re-replication in SW480 colon adenocarcinoma cells (AID 504364)
# Procedure, shortened: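 Cells are treated 48 hr with test compound, stained 40 min with Hoechst at 37 C, and scanned for nuclear fluorescence; compounds inducing re-replication increase nuclei with elevated intensity.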
# [14] = molecular target: Peptidyl-prolyl cis-trans isomerase NIMA-interacting 1 (Homo sapiens) (UniProt Q13526); experiment: qHTS Validation Assay to Find Inhibitors of Pin1 (AID 504536; active means well fitted inhibition curve with a large enough effect in the polarisation, with a control signal flat, not every such curve was filed as active; the % refers to the polarisation)
# Procedure, shortened: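 Fluorescence polarization competition: compounds (titration) displace HiFluor-488-labeled Pin1-1b peptide from Pin1 (0.3 uM final) in pH 7.5 HEPES buffer with DTT, 10 min at room temperature; %Activity normalized to no-enzyme wells, curves fitted.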
# [15] = molecular target: Phosphoglycerate kinase, glycosomal (Trypanosoma brucei brucei) (UniProt P07378); experiment: qHTS Validation Assay to Find Inhibitors of Phosphoglycerate Kinase (AID 504547)
# Procedure, shortened: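 Inhibition of the enzyme is judged by a Kinase-Glo Plus luminescent signal following a one-hour incubation at room temperature. Because 1,3-BPG is unstable, it is made in situ by GAPDH at 100nM final; no-PGK wells define the baseline.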
# [16] = molecular target: phosphoglycerate mutase (Leishmania major) (UniProt Q4Q090); experiment: qHTS Validation Assay to Find Inhibitors of Phosphoglycerate Mutase (AID 504548); further: series mostly up to about 58 µM
# Procedure, shortened: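 Luminescent end-point read-out via Kinase-GloPlus after a 10-minute development. Reaction: 1.25nM Leishmania major PGAM with substrate and compound, 45 minutes at room temperature in TEA buffer (pH 7.6) with MgCl2 and Tween-20.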
# [17] = molecular target: Ubiquitin carboxyl-terminal hydrolase 1 (Homo sapiens) (UniProt O94782); experiment: Inhibitors of USP1/UAF1: Pilot qHTS (AID 504865); further: nearly all actives have a fitted effect of over 35% in size; further: potency means the concentration at half of the fitted maximal effect
# Procedure, shortened: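 Kinetic fluorescence assay: 1nM USP1/UAF1, 15 min compound preincubation, then 150nM Ub-Rho; 480/540 nm.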
# [18] = molecular target: Transient receptor potential cation channel subfamily V member 1 (Homo sapiens) (UniProt Q8NER1); experiment: HTS Assay for Compounds that Act as Enhancers of the Vanilloid Receptor 1 (AID 488979)
# Procedure, shortened: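 Calcium influx kinetics via Fluo-8 (480/520 nm) in TRPV1-expressing cells, 2000/well cultured overnight at 35.5C. Compound-alone read 3 min (agonist phase), followed by EC20 capsaicin challenge for 2 min (enhancer phase).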
# [19] = molecular target: ATPase family AAA domain-containing protein 5 (Homo sapiens) (UniProt Q96QE3); experiment: Validation screen for small molecules that inhibit ELG1-dependent DNA repair in human embryonic kidney (HEK293T) cells expressing luciferase-tagged ELG1 (AID 493107);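 further: cells co-treated with the DNA-damaging agent 5-fluorouridine alongside compound; series mostly up to about 46 µM; inhibitors lower the ELG1-luciferase luminescence signal; nearly all actives have a fitted effect of over 70% in size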
# Procedure, shortened: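 Quantitative HTS in HEK293T cells carrying luciferase-tagged ELG1, stimulated with 5-fluorouridine alongside compound for 16 hr. Loss of luciferase signal marks inhibition of ELG1 response.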
# [20] = molecular target: Thyrotropin-releasing hormone receptor (Homo sapiens) (UniProt P34981); experiment: qHTS for Small Molecule Agonists and Allosteric Enhancers of Human TRH Receptor: Validation Screen for Agonists (AID 493127;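 active means calcium activation more than 3 SD above the typical response in the agonist read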;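 further: intracellular calcium rise by fluo-8 fluorescence before TRH EC20 addition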); conditions: TRH receptor agonist cell assay; at 2 µM; stronger effect = higher value
# Procedure, shortened: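 Gq-coupled calcium mobilization in TRHR cells after compound addition, monitored kinetically with fluo-8 dye on an FDSS reader.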
# Ubiquitin carboxyl-terminal hydrolase 1 (Homo sapiens), sequence (O94782 whole entry, looked up): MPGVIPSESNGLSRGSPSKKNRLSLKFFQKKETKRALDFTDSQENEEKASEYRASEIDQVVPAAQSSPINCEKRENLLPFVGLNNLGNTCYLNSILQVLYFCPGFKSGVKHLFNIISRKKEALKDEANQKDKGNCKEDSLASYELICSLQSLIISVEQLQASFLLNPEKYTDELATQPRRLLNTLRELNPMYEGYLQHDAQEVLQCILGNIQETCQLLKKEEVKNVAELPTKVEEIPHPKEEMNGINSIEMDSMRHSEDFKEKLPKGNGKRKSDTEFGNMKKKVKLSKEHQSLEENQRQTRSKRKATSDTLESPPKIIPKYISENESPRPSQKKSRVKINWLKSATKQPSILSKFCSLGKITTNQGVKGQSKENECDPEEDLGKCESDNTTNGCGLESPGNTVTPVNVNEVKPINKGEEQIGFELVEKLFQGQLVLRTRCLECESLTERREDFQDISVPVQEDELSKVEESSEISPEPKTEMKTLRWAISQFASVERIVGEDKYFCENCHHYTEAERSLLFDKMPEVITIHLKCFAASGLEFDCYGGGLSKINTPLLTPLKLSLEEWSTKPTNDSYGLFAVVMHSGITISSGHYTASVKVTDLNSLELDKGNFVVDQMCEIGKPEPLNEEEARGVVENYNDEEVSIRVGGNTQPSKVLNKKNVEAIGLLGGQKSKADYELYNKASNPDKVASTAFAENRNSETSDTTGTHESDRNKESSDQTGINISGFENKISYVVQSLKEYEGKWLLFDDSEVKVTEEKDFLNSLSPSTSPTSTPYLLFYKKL
# M-phase phosphoprotein 8 (Homo sapiens), sequence (Q99549 whole entry, looked up): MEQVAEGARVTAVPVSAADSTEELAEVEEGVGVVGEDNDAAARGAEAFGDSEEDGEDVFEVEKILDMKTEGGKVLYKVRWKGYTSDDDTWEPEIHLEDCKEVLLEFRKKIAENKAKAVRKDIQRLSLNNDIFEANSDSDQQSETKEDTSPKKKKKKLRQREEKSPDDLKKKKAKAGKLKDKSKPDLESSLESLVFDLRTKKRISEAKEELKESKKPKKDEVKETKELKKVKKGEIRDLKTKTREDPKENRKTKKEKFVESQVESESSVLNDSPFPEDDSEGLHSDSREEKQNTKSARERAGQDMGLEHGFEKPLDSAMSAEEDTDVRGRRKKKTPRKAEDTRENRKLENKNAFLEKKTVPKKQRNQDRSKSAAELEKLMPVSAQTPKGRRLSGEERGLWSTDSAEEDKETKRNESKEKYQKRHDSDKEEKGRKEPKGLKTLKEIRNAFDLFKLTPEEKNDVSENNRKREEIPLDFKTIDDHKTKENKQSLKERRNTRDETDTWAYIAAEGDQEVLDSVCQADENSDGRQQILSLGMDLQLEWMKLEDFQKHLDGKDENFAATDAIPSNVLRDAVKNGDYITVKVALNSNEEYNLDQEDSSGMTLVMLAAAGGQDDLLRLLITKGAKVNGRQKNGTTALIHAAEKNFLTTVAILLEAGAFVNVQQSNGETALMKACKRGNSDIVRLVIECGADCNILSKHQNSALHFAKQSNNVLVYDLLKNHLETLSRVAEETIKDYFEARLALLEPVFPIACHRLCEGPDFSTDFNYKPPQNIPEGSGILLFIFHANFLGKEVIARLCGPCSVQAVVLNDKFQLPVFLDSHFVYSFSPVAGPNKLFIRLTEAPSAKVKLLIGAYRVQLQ
# D(1A) dopamine receptor (Homo sapiens), sequence (P21728 whole entry, looked up): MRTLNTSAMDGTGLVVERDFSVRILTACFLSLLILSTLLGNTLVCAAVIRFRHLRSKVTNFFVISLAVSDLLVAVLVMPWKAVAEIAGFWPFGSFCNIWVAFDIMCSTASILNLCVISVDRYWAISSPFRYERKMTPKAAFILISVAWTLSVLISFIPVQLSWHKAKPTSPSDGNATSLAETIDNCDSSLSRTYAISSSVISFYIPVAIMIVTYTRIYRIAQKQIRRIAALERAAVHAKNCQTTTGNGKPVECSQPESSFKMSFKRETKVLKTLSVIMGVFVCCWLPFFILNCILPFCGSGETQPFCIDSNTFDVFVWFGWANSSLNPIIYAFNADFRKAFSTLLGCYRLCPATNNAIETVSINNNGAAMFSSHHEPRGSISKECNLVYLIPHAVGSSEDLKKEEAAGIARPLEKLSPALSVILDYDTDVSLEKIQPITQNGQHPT
# ATP-dependent 6-phosphofructokinase (Trypanosoma brucei brucei), sequence (O15648 whole entry, looked up): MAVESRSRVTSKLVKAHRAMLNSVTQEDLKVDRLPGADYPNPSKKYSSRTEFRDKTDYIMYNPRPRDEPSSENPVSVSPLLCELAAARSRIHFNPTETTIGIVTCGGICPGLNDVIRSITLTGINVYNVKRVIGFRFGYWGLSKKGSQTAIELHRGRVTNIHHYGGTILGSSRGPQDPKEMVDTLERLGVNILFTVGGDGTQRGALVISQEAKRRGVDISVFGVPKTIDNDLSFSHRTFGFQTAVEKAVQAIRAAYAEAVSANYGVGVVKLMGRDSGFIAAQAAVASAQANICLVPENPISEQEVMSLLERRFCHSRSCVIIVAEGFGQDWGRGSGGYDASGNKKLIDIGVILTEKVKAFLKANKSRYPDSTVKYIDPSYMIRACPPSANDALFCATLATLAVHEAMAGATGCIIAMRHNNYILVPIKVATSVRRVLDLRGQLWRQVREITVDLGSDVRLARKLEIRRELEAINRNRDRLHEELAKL
# phosphoglycerate mutase (Leishmania major), sequence (Q4Q090 1-553): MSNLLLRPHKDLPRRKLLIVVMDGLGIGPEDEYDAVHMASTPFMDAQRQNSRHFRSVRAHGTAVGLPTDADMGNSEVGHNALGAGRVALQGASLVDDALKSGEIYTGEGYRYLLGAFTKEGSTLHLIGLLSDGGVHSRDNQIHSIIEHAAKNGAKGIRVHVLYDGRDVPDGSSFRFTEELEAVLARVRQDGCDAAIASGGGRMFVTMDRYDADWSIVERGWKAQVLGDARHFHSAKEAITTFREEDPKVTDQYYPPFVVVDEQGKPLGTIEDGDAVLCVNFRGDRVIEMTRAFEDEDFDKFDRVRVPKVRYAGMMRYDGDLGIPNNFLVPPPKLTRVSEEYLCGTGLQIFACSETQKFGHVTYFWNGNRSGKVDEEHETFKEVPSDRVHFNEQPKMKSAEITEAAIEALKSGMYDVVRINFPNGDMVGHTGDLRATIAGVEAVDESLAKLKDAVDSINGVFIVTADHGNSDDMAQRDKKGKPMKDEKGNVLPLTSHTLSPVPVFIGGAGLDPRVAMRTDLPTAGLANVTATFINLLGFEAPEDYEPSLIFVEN
# Thyrotropin receptor (Homo sapiens), sequence (P16473 whole entry, looked up): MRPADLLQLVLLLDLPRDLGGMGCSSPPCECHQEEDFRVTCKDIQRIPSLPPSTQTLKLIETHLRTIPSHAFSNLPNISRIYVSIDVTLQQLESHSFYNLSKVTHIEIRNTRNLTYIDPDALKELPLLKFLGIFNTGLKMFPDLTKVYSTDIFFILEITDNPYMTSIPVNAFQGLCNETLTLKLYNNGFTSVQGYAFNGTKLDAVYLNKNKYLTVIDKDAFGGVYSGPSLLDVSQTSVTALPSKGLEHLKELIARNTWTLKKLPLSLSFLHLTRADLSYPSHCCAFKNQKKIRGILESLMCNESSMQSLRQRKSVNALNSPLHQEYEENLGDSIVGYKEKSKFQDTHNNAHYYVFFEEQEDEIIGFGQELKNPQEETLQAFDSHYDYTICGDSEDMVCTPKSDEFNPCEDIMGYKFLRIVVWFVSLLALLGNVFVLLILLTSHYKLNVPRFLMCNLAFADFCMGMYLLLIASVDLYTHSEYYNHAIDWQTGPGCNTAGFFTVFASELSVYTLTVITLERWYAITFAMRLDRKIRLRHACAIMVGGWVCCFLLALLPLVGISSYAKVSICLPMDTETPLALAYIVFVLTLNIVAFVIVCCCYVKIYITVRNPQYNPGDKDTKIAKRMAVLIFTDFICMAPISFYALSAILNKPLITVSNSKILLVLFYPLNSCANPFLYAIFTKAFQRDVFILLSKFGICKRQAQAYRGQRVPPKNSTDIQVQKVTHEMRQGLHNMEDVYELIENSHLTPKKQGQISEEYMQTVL
# Phosphoglycerate kinase, glycosomal (Trypanosoma brucei brucei), sequence (P07378 whole entry, looked up): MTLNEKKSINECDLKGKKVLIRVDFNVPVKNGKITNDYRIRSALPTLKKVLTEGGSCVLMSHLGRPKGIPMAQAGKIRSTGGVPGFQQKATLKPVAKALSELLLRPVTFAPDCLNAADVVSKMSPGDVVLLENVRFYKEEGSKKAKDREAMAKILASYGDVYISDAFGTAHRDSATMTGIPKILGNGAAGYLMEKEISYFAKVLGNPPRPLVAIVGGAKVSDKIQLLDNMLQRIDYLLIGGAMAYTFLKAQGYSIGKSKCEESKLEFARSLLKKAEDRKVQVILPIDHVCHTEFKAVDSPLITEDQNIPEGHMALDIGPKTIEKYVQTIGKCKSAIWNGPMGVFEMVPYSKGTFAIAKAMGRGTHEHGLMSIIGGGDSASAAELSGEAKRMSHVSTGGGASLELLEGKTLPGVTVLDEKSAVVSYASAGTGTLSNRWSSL
# Methanococcus maripaludis chaperonin (MmCpn), sequence (Q6LX38 1-543): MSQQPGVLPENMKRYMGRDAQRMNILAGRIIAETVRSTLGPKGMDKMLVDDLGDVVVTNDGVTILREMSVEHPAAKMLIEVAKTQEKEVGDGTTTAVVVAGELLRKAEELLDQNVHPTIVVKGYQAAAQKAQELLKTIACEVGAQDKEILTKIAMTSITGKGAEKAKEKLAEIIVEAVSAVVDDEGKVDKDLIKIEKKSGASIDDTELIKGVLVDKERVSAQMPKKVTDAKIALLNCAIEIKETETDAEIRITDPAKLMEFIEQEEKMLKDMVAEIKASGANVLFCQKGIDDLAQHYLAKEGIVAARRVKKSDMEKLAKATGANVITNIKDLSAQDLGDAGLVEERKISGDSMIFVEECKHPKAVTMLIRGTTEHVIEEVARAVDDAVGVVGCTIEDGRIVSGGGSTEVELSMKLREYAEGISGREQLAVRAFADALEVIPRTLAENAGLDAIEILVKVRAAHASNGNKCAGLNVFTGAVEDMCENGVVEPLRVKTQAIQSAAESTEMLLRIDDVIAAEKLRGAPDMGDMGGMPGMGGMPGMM
smiles,measurement,setting,value
CN[C@H]1CC[C@@H](c2ccc(Cl)c(Cl)c2)c2ccccc21,outcome,[1],inactive
same,outcome,[2],inactive
same,outcome,[3],inactive
same,outcome,[4],inactive
same,Potency,[5],11.2 µM (active)
same,outcome,[6],inactive
same,Potency,[7],10 µM (active)
same,outcome,[8],inactive
same,outcome,[9],inactive
same,outcome,[10],inactive
same,viability change,[10],1.73%
same,outcome,[11],inactive
same,outcome,[12],inactive
same,outcome,[13],inactive
same,outcome,[14],inactive
same,outcome,[15],inactive
same,outcome,[16],inactive
same,Potency,[17],inactive
C=CCNC1=C2C[C@@H](C)C[C@H](OC)[C@H](O)[C@@H](C)/C=C(\C)[C@H](OC(N)=O)[C@@H](OC)/C=C\C=C(/C)C(=O)NC(=CC1=O)C2=O,outcome,[8],inactive
C1CNCCN1,Potency,[17],inactive
COC1C(OC(=O)/C=C/C=C/C=C/C=C/C(=O)O)CCC2(CO2)C1C1(C)OC1CC=C(C)C (stereo unspecified),outcome,[8],inactive
same,Potency,[17],inactive
NCCCC(=O)O,outcome,[1],inactive
same,outcome,[2],inactive
same,outcome,[3],inactive
same,outcome,[18],inactive
same,outcome,[4],inactive
same,Potency,[5],inactive
same,Potency,[7],inactive
same,outcome,[9],inactive
same,outcome,[19],inactive
same,activation,[20],-0.125% (inactive)
same,outcome,[10],inactive
same,viability change,[10],14.4%
same,outcome,[11],inactive
same,outcome,[12],inactive
same,outcome,[13],inactive
same,outcome,[14],inactive
same,outcome,[15],inactive
same,outcome,[16],inactive
same,Potency,[17],inactive
CCCOc1ccc2nc(NC(=O)OC)sc2c1,outcome,[8],inactive
same,Potency,[17],inactive
COc1cc(C[C@H]2C(=O)OC[C@@H]2Cc2ccc(OC)c(OC)c2)ccc1O,Potency,[17],inactive
CN(C)CCCn1cc(C2=C(c3c[nH]c4ccccc34)C(=O)NC2=O)c2ccccc21,Potency,[17],50.1 µM (active)
O=C(O)CC(O)(CC(=O)O)C(=O)O,Potency,[17],inactive

# — PubChem BioAssay (NCATS)
